Measured values: PubChem BioAssay (NCATS)
Inconclusive results are not listed. Where a call stands in place of a potency, no number is given. A number with no mark means an inactive call. The source made the active and inactive calls. Calls come from the whole dose curve; as a rule, active = well fitted inhibition curve with a large enough effect; inconclusive = small, poorly fitted or top-dose-only effect; inactive = flat fitted curve, though single readings scatter.

Assays:
[1] = qHTS profiling for inhibitors of Plasmodium falciparum proliferation (AID 504749); note: nearly all actives have a fitted effect of over 60% in size; details: P. falciparum in erythrocytes, SYBR Green DNA, 72 h
Procedure, shortened: (§1)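 In a 72 h erythrocytic culture (37 C, humidified, 5% CO2) at 2.5% hematocrit and 0.3% starting parasitemia, compounds were tested; SYBR Green I in detergent lysis buffer stained parasite DNA overnight.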

3D7 = test: as above; details: P. falciparum in erythrocytes, SYBR Green DNA, 72 h; series mostly up to 28.7 µM
Procedure, shortened: as §1

7G8 = test: as above; details: P. falciparum in erythrocytes, SYBR Green DNA, 72 h; series mostly up to 28.7 µM
Procedure, shortened: as §1

AS120 = test: as above; details: P. falciparum in erythrocytes, SYBR Green DNA, 72 h; series mostly up to 28.7 µM
Procedure, shortened: as §1

ATS189 = test: as above; details: P. falciparum in erythrocytes, SYBR Green DNA, 72 h; series mostly up to 28.7 µM
Procedure, shortened: as §1

AA1029 = test: as above; details: P. falciparum in erythrocytes, SYBR Green DNA, 72 h; series mostly up to 28.7 µM
Procedure, shortened: as §1

ATS95 = test: as above; details: P. falciparum in erythrocytes, SYBR Green DNA, 72 h; series mostly up to 28.7 µM
Procedure, shortened: as §1

[2] = at 28.7 µM (top of the series), parasite line A
[3] = at 28.7 µM (top of the series), parasite line B
[4] = at 12.8 µM (top of the series), parasite line A
[5] = at 12.8 µM (top of the series), parasite line B
Potency is the fitted concentration of half-maximal effect.

| SMILES | Potency ([1]; parasite line A) | Potency ([1]; parasite line B) | Potency (3D7) | Potency (7G8) | Potency (AS120) | Potency (ATS189) | activity, negative = inhibition [1, 2] [%] | activity, negative = inhibition [1, 3] [%] | Potency (AA1029) | Potency (ATS95) | activity, negative = inhibition [1, 4] [%] | activity, negative = inhibition [1, 5] [%] |
| --- | --- | --- | --- | --- | --- | --- | --- | --- | --- | --- | --- | --- |
| CC(=O)N/N=C/c1ccc([N+](=O)[O-])o1 | 1.12 µM (active) | 12.6 µM (active) | inactive | 7.94 µM (active) | 7.08 µM (active) | inactive |  |  |  |  |  |  |
| OCc1ccccc1O |  |  | inactive | inactive | inactive | inactive | 6.96 | 8.72 | inactive | inactive |  |  |
| CCOC(=O)COc1ccc2c(C)c(CCN(CC)CC)c(=O)oc2c1Cl | 3.55 µM (active) |  | inactive | inactive |  | inactive |  | -29.4 | inactive | inactive |  |  |
| CCN(CC)CCOC(=O)C(c1ccccc1)C1CCCCC1 (stereo unspecified) |  |  | inactive |  | inactive | inactive | 0.689 | -1.84 |  |  |  |  |
| OC(CCN1CCCCC1)(c1ccccc1)c1ccccc1 |  |  | inactive | 11.2 µM (active) | 11.2 µM (active) |  | 0.409 | -16.8 | 7.94 µM (active) | 8.91 µM (active) |  |  |
| CNCCC(Oc1ccccc1C)c1ccccc1 (stereo unspecified) |  |  | inactive |  |  | inactive | 4.27 | 4.69 |  | inactive |  |  |
| O=C1c2ccccc2C(=O)C1c1ccccc1 |  |  | inactive | inactive | inactive | inactive |  |  | inactive | inactive | 17.2 | 11.5 |
| O=S1(=O)c2cccc3cccc(c23)N1CCCN1CCN(c2ccc(F)cc2)CC1 |  |  | inactive | 12.6 µM (active) | inactive | inactive | 7.63 | -0.586 | inactive | inactive |  |  |
| CCCCC1=NC2(CCCC2)C(=O)N1Cc1ccc(-c2ccccc2-c2nn[nH]n2)cc1 |  |  | inactive |  | inactive | inactive | -0.908 | -26.5 | inactive |  |  |  |
| CCCCN1CCCC1C(=O)Nc1c(C)cc(C)cc1C (stereo unspecified) |  |  | inactive |  | inactive | inactive | -15.8 | -3.59 | inactive | inactive |  |  |
| C[C@H]1[C@H](NC(=O)/C(=N/OC(C)(C)C(=O)O)c2csc(N)n2)C(=O)N1S(=O)(=O)O (stereo in doubt) |  |  | inactive |  | inactive | inactive |  |  | inactive | inactive | 1.65 | 14.2 |
| Cc1c(C)n(Cc2ccccc2)c2ccc(C(=O)OCCN(C)C)cc12 |  |  | inactive |  | inactive | inactive | 11.1 | -2.16 | inactive | inactive |  |  |
| COCc1c(C(C)C)nc(C(C)C)c(/C=C/[C@@H](O)C[C@@H](O)CC(=O)O)c1-c1ccc(F)cc1 |  |  | inactive |  | inactive | inactive | -9.49 | -12.9 | inactive | inactive |  |  |
| CN=C(NC#N)NCCSCc1csc(N=C(N)N)n1 |  |  | inactive | inactive | inactive | inactive | 2.51 | -0.371 | inactive | inactive |  |  |
| N[C@H](Cc1c[nH]c2ccccc12)C(=O)O |  |  | inactive |  | inactive | inactive | 7.64 | 6.56 | inactive | inactive |  |  |
| CCCCCCCCCCCCCCCCOP(=O)([O-])OCC[N+](C)(C)C |  |  | inactive |  | inactive | inactive | -1.43 | 12.3 | inactive | inactive |  |  |
| CCN1CCC[C@H]1CNC(=O)c1c(OC)ccc(Br)c1OC |  |  | inactive | inactive | inactive | inactive | 12.1 | 10 |  | inactive |  |  |
| C#C[C@]1(O)CC[C@H]2[C@@H]3CCc4cc(OC5CCCC5)ccc4[C@H]3CC[C@@]21C |  |  | inactive |  |  | inactive | -10.1 | -11.7 | inactive |  |  |  |
| CCCCOc1cc(C(=O)NCCN(CC)CC)c2ccccc2n1 |  |  | inactive |  | inactive | inactive |  |  | inactive | inactive | 7.49 | 7.29 |
| CC(=O)c1ccc2c(c1)N(CCCN1CCC(CCO)CC1)c1ccccc1S2 |  |  | inactive |  | inactive | inactive |  |  | inactive | inactive | -2.26 | 0.0996 |

| SMILES | Potency ([1]; parasite line A) | Potency ([1]; parasite line B) | Potency (3D7) | Potency (7G8) | Potency (AS120) | Potency (ATS189) | activity, negative = inhibition [1, 2] [%] | activity, negative = inhibition [1, 3] [%] | Potency (AA1029) | Potency (ATS95) | activity, negative = inhibition [1, 4] [%] | activity, negative = inhibition [1, 5] [%] |
| --- | --- | --- | --- | --- | --- | --- | --- | --- | --- | --- | --- | --- |
| Oc1c(I)cc(Cl)c2cccnc12 | 8.91 µM (active) | 8.91 µM (active) | inactive |  | 10 µM (active) | 12.6 µM (active) |  |  |  | inactive |  |  |
| Cc1cccn2c(=O)c(-c3nnn[nH]3)cnc12 |  |  | inactive | inactive | inactive | inactive | 7.08 | 2.69 | inactive | inactive |  |  |
| CN(C(=O)CN(CCO)CC(=O)N(C)C(C)(C)Cc1ccccc1)C(C)(C)Cc1ccccc1 |  |  | inactive | 3.16 µM (active) |  |  |  |  | inactive | inactive | 4.12 | -5.35 |
| CCCN1CCCC[C@H]1C(=O)Nc1c(C)cccc1C |  |  | inactive |  | inactive | inactive | 9.76 | 10.7 | inactive | inactive |  |  |
| CN(C)CCOc1ccccc1Cc1ccccc1 |  |  | inactive |  | 1.78 µM (active) |  | -13.9 | -12.1 | 7.94 µM (active) |  |  |  |
| CCN1CCN(c2cc3c(cc2F)c(=O)c(C(=O)O)cn3C2CC2)CC1 |  |  | inactive |  | inactive | inactive | -8.55 | -3.41 | inactive | inactive |  |  |
| C[C@H]1C[C@H]2[C@@H]3CCC4=CC(=O)C=C[C@]4(C)[C@@]3(Cl)[C@@H](O)C[C@]2(C)[C@@]1(O)C(=O)CO |  |  | inactive |  | inactive | inactive | 2.21 | 13.1 | inactive | inactive |  |  |
| CC(=O)OCC(=O)NCCCOc1cccc(CN2CCCCC2)c1 |  |  | inactive | inactive | inactive | inactive | 16.5 | 8.13 | inactive | inactive |  |  |
| Cc1cc(N)c2cc(NC(=O)Nc3ccc4nc(C)cc(N)c4c3)ccc2n1 | 8.91 µM (active) | 11.2 µM (active) | 7.08 µM (active) | 2.24 µM (active) | 12.6 µM (active) | 5.62 µM (active) |  |  | 14.1 µM (active) | 11.2 µM (active) |  |  |
| C[C@@H](CN(C)C)CN1c2ccccc2Sc2ccccc21 |  |  | inactive |  | inactive | inactive |  |  | inactive | inactive | 1.53 | 7.77 |
| O=C1OC(c2ccc(O)cc2)(c2ccc(O)cc2)c2ccccc21 |  |  | inactive | inactive | inactive |  | -7.68 | 10.2 | inactive | inactive |  |  |
| CCN1CCCC1=O |  |  | inactive |  | inactive | inactive | 3.13 | 11.2 | inactive | inactive |  |  |
| CCN(CCCc1ccccc1)CCCc1ccccc1 |  |  | inactive |  |  |  |  |  |  | 3.55 µM (active) | -8.39 | -11 |
| O=c1c(-c2ccccc2)c1-c1ccccc1 | 11.2 µM (active) | 10 µM (active) | 11.2 µM (active) | 8.91 µM (active) |  | 10 µM (active) |  |  |  |  |  |  |
| CC(C)(C(=O)c1cccnc1)c1cccnc1 |  |  | inactive |  | inactive | inactive |  |  | inactive | inactive | -8.96 | -23.5 |
| COc1cc2c(cc1OC)C(=O)C(CC1CCN(Cc3ccccc3)CC1)C2 (stereo unspecified) |  |  | inactive |  | inactive |  | -29.4 | 5.51 |  | inactive |  |  |
| Cc1cc(O)c(C(C)C)cc1Cl |  |  | inactive |  | inactive | inactive | 0.647 | 11.2 | inactive | inactive |  |  |
| Oc1ccc(Cl)cc1Sc1cc(Cl)ccc1O |  |  | inactive | 12.6 µM (active) |  | inactive | 0.98 | -24.8 | inactive | inactive |  |  |
| c1ccc(OCc2ccc(CCCN3CCOCC3)cc2)cc1 |  |  | inactive |  | inactive | inactive | 3.42 | 8.4 | inactive | inactive |  |  |
